Assay [1] in a line: qHTS for Inhibitors of the Functional Ribonucleoprotein Complex (vRNP) of Lassa (LASV) Arenavirus: LASV Primary Screen - GLuc reporter signal (AID 1347082; calls by dose curve; tested in HEK293 reporter line; note: nearly all actives have a fitted effect of over 60% in size). A general note: qHTS replaces the single test concentration by a dilution series.
A short description of assay [2]: qHTS for Inhibitors of the Functional Ribonucleoprotein Complex (vRNP) of Lassa (LASV) Arenavirus: Viability assay - alamar blue signal for LASV Primary Screen (AID 1347083; calls by dose curve; tested in HEK293 reporter line; note: nearly all actives have a fitted effect of over 80% in size).
Assay [3] is described as follows: qHTS for Inhibitors of the Functional Ribonucleoprotein Complex (vRNP) of Lymphocytic Choriomeningitis Arenaviruses (LCMV): Viability assay - alamar blue signal for LCMV Primary Screen (AID 1347085; calls by dose curve; tested in HEK293 reporter line; note: nearly all actives have a fitted effect of over 80% in size).
The target of assay [4] is Nucleoprotein (Lymphocytic choriomeningitis virus (strain Armstrong)) (UniProt P09992). Put plainly: qHTS for Inhibitors of the Functional Ribonucleoprotein Complex (vRNP) of Lymphocytic Choriomeningitis Arenaviruses (LCMV): LCMV Primary Screen - GLuc reporter signal (AID 1347086). Note: nearly all actives have a fitted effect of over 70% in size.
Nucleoprotein (Lymphocytic choriomeningitis virus (strain Armstrong)), sequence (P09992 whole entry, looked up): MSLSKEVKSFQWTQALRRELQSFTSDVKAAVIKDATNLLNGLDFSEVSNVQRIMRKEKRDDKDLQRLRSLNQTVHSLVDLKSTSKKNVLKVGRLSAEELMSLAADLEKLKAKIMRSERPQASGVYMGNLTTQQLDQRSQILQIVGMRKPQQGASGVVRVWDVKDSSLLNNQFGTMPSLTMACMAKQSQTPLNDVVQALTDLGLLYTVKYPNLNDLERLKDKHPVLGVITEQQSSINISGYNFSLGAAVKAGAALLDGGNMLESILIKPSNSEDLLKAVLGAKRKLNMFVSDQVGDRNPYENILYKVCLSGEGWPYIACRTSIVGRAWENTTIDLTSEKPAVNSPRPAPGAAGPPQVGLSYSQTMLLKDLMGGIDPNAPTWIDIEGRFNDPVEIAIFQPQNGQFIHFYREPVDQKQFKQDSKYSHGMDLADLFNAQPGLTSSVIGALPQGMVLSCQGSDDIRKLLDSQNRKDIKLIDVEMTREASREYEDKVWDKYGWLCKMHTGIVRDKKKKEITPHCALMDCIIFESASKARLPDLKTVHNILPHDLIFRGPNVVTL

Results filed as inconclusive are left out. Activity calls are given as the source filed them. Unless noted, calls come from the whole dose curve.
Potency is the fitted concentration of half-maximal effect.

Take `CN(C(=O)C(Cl)Cl)c1ccc(OC(=O)c2ccco2)cc1`: the Potency result in assay [1], in assay [2], in assay [3] and in assay [4] was “inactive” throughout.
Consider `C[C@@]12O[C@@H](C[C@]1(O)CO)n1c3ccccc3c3c4c(c5c6ccccc6n2c5c31)CNC4=O`, for which the Potency was 9.68 µM (active) in assay [1], 0.432 µM (active) in assay [2] and 21.7 µM (active) in assay [3].
Turning to `CCC(=O)N[C@H]1CC[C@H](C(=O)N(C)c2ccc(-c3nc4ccccc4o3)cc2)C1`, the Potency in assay [1] was 9.68 µM (active); in assay [2], 3.43 µM (active); in assay [3] it was 2.17 µM (active); in assay [4] it was 3.43 µM (active).
`COc1ccc2c(c1)CC[C@@H](CN(C)CC(=O)O)[C@H]2c1ccccc1`: the Potency entry in assay [1] was “inactive”. Besides, the Potency was 10.9 µM (active) in assay [2] and 4.85 µM (active) in assay [3].
For `Cc1ccc(C(N)=O)cc1Nc1nccc(-c2cn(C(C)C)c3cnccc23)n1` the same measures were 24.3 µM (active), 15.3 µM (active) and 21.7 µM (active).
For `O=C1[C@H](Cc2ccc(O)cc2)N2C(=O)CCN(C(=O)NCc3ccccc3)[C@H]2CN1Cc1cccc2ccccc12`, the Potency in assay [1] is 19.3 µM (active); in assay [2] it was 19.3 µM (active); in assay [3] it was 24.3 µM (active); in assay [4] it was 19.3 µM (active).
Take `C[C@@H](O[C@H]1OCCN(Cc2n[nH]c(=O)[nH]2)[C@@H]1c1ccc(F)cc1)c1cc(C(F)(F)F)cc(C(F)(F)F)c1`: the Potency entry in assay [1], in assay [2], in assay [3] and in assay [4] was “inactive” each time.
Take `NC(=O)c1ccc(N(C(N)=O)c2c(F)cccc2F)nc1-c1ccc(F)cc1F`: the Potency entry in assay [1] is “inactive”. For the same compound, the Potency in assay [2] is 34.3 µM (active); in assay [3], 17.2 µM (active).
As for `COc1ccccc1N1CCN(CC(O)COc2cc(OC)c(OC)c(OC)c2)CC1` (configuration not stated), the Potency entry in assay [1], in assay [2], in assay [3] and in assay [4] was “inactive” in each case.
`Nc1nc2ccc([N+](=O)[O-])cc2s1`: the Potency entry in assay [1], in assay [2] and in assay [3] was “inactive” throughout.
`Nc1ccc(-c2ccc3ncc4ccc(=O)n(-c5cccc(C(F)(F)F)c5)c4c3c2)cn1`: the Potency in assay [1] is 0.0024 µM (active); in assay [2], 0.0027 µM (active); in assay [3] it was 0.0054 µM (active); in assay [4], 0.0054 µM (active).
`c1ccc(-c2nn3c(c2-c2ccnc4cc(OCCN5CCOCC5)ccc24)CCC3)nc1`: the Potency result in assay [1], in assay [2], in assay [3] and in assay [4] was “inactive” each time.
In the case of `O=C(Nc1cc(Cl)cc2c1[nH]c1cnccc12)c1cccnc1`, the Potency in assay [1] is 24.3 µM (active); in assay [2], 21.7 µM (active); in assay [3] it was 24.3 µM (active).
Take `Cn1c2cc(S(C)=O)sc2c2cnn(Cc3cccc(N)c3)c(=O)c21` (configuration not stated): the Potency result in assay [1], in assay [2], in assay [3] and in assay [4] was “inactive” throughout.
On to `Cn1cncc1[C@@](N)(c1ccc(Cl)cc1)c1ccc2c(c1)c(-c1cccc(Cl)c1)cc(=O)n2C`, for which, in assay [1], the Potency result is “inactive”. Moreover, the Potency in assay [2] was 4.32 µM (active); in assay [3], 2.43 µM (active); in assay [4], 1.37 µM (active).
Turning to `OCCn1cc(-c2cnc3nnn(Cc4ccc5ncccc5c4)c3n2)cn1`, the Potency result in assay [1], in assay [2], in assay [3] and in assay [4] was “inactive” throughout.
Turning to `CC(=O)OCCN1C(=O)c2c(C)nc3ccc(S(=O)(=O)N4CCOCC4)cc3c2C1=O`, the Potency entry in assay [1], in assay [2] and in assay [3] was “inactive” each time.
`CCCCCCCCCCCCCC(=O)N[C@H](CO)[C@H](O)c1ccc([N+](=O)[O-])cc1`: the Potency entry in assay [1], in assay [2], in assay [3] and in assay [4] was “inactive” in each case.
Turning to `NC(=O)Nc1cc(-c2cccc(F)c2)sc1C(=O)N[C@H]1CCCNC1`, the Potency was 1.22 µM (active) in assay [1], 0.306 µM (active) in assay [2], 1.53 µM (active) in assay [3] and 3.43 µM (active) in assay [4].
Turning to `COc1cc(OC2CCN(C)CC2)ccc1Nc1ncc2c(n1)n(C1CCCC1)c(=O)n2C`, in assay [1], the Potency result was “inactive”. The Potency is 24.3 µM (active) in assay [2] and 17.2 µM (active) in assay [3].
In the same order, the values of `CCN(CC)CCOc1ccc(Nc2ncc3cc(-c4c(Cl)cccc4Cl)c(=O)n(C)c3n2)cc1` are 1.93 µM (active), 0.0306 µM (active) and 0.172 µM (active).
As for `O=C(C=Cc1cccnc1)NCCCCC1CCN(C(=O)c2ccccc2)CC1`, the Potency in assay [1] is 0.0685 µM (active); in assay [2], 0.0611 µM (active); in assay [3] it was 0.0385 µM (active); in assay [4] it was 0.0385 µM (active).
As to `C[N+](C)(C)CC(=O)O`, the Potency entry in assay [1], in assay [2], in assay [3] and in assay [4] was “inactive” in each case.
As for `COc1ccccc1-c1cccc(-c2c(O)c3cc(C#N)c(Cl)cc3[nH]c2=O)c1`, the Potency result in assay [1], in assay [2], in assay [3] and in assay [4] was “inactive” in each case.
For `N=C1N=C(N)c2cc3ccccc3cc21`, the Potency entry in assay [1], in assay [2], in assay [3] and in assay [4] was “inactive” in each case.
As for `CN1Cc2cc(C(=O)N3CCC(C4CCNCC4)CC3)ccc2N[C@@H](CC(=O)O)C1=O`, the Potency result in assay [1], in assay [2], in assay [3] and in assay [4] was “inactive” throughout.
`COc1cc2c(cc1OC)CC(=O)N(CCCN(C)C[C@H]1Cc3cc(OC)c(OC)cc31)CC2`: the Potency result in assay [1], in assay [2] and in assay [3] was “inactive” throughout.
For the compound `CC(C)(C)c1cnc(CSc2cnc(NC(=O)C3CCNCC3)s2)o1`, the Potency in assay [1] is 6.11 µM (active); in assay [2], 0.968 µM (active); in assay [3], 0.968 µM (active).
Regarding `CC(C)(C)C(=O)Oc1ccc2c(c1)nc(NC(=O)c1cccc([N+](=O)[O-])c1)n2CCCO`, the Potency result in assay [1], in assay [2], in assay [3] and in assay [4] was “inactive” in each case.
Turning to `CNC(=O)c1cc(Oc2ccc(NC(=O)Nc3cc(C(C)(C)C)nn3-c3ccc4ncccc4c3)c(F)c2)ccn1`, the Potency was 7.69 µM (active) in assay [1], 19.3 µM (active) in assay [2] and 24.3 µM (active) in assay [3].
In the case of `NCCO`, the Potency result in assay [1], in assay [2], in assay [3] and in assay [4] was “inactive” each time.
As to `CC(NCc1ccc2c(c1)nc(NC(=O)c1ccc(-c3cn[nH]c3)s1)n2CC(C)(C)O)C(C)(C)C` (configuration not stated), the values for the Potency in assay [1], in assay [2] and in assay [3] were 1.93 µM (active), 0.485 µM (active) and 1.72 µM (active), respectively.
Regarding `COc1cc2c(Oc3ccc(-c4cnc(Nc5ccc(F)cc5)n(C)c4=O)cc3F)ccnc2cc1OCCCN1CCOCC1`, the Potency in assay [1] was 21.7 µM (active); in assay [2], 15.3 µM (active); in assay [3] it was 21.7 µM (active); in assay [4], 24.3 µM (active).
Turning to `O=C(Oc1ccccc1)c1cccc(C(=O)Oc2ccccc2)c1`, the Potency entry in assay [1], in assay [2], in assay [3] and in assay [4] was “inactive” in each case.
In the case of `C[C@H](CN1CCCC1)C(=O)c1ccc(C(F)(F)F)cc1`, the Potency result in assay [1], in assay [2], in assay [3] and in assay [4] was “inactive” each time.

The values are drawn from PubChem BioAssay (NCATS).
